Measured values as given in PubChem BioAssay (EPA / NIEHS).
Results filed as inconclusive are left out. Calls of active or inactive are those of the source. The calls were made as follows, unless noted: active = hit-call score of the fitted dose curve at least 0.9, where 1 is the maximum; inactive = score below 0.9.

Key:
[1] = tested on: DIO1 (gene 1733); assay: CCTE_GLTED_hDIO1: CCTE's human Deiodinase 1 (DIO1) Inhibition Assay, Great Lakes Toxicology and Ecology Division (GLTED) Lab (AID 2283987; active = hit-call score of the fitted dose curve at least 0.9, where 1 is the maximum;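 also: isolated human DIO1 enzyme in a cell-free setup rather than cells; enzyme activity read as free iodide liberated from substrate via Sandell-Kolthoff colorimetry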)
Outline: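 Steps: human DIO1 enzyme plus test chemical, 3 h incubation; free iodide then quantified in a second Sandell-Kolthoff step by absorbance. DMSO served as negative control and baseline.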

[2] = CCTE_Simmons_MITO_basal_resp_rate: CCTE's HepG2 Seahorse XF Respirometric Screening Assay at Basal Respiratory State, Simmons Lab (AID 2284001); conditions: actives raise or lower the signal
Outline: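 Basal-phase OCR of HepG2 cells on a Seahorse XF96, analysed by bidirectional fit relative to DMSO vehicle; chemicals at 7 concentrations, 125 nM–100 uM final; three biological replicates; fenpyroximate and 2,4-dinitrophenol positive controls.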

[3] = CCTE_Simmons_MITO_max_resp_rate: CCTE's HepG2 Seahorse XF Respirometric Screening Assay at Maximal Respiratory State [uncoupled], Simmons Lab (AID 2284002); conditions: actives raise or lower the signal
Outline: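 HepG2, Seahorse XF96, maximal OCR post-FCCP. Cpd 125 nM–100 uM final (7 conc), n=3 biological. Kinetic reads every 6 min (3 min mix/3 min measure) over 72 min; fit bidirectional vs DMSO.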

[4] = CCTE_Simmons_MITO_inhib_resp_rate: CCTE's HepG2 Seahorse XF Respirometric Screening Assay at Inhibited Respiratory State [full ETC block], Simmons Lab (AID 2284006); conditions: actives raise or lower the signal
Outline: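 Test chemicals at seven final concentrations (125 nM–100 uM) in three biological replicates, with DMSO as vehicle. HepG2 oxygen consumption was then tracked on a Seahorse XF96 for 72 min through FCCP and rotenone/antimycin A phases, with the inhibited-phase rate as the endpoint.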

[5] = CCTE_Simmons_MITO_viability: CellTiter-Glo Viability Assessment for CCTE's HepG2 Seahorse XF Respirometric Screening Assay [post-hoc], Simmons Lab (AID 2284007; active = hit-call score of the fitted dose curve at least 0.9, where 1 is the maximum;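 as to AC50: cells exposed to chemical for 90 min before the ATP read; actives lower ATP signal relative to DMSO baseline meaning reduced viability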)
Outline: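 Post-hoc viability check on the HepG2 respirometry plates: luciferase-based ATP signal measured once, after 90 min compound exposure spanning 125 nM–100 uM final. Activity was referenced to DMSO as baseline.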

[6] = molecular target: Nucleoli Translocation, AR (gene 367) (UniProt P10275); assay: UPITT_HCI_U2OS_AR_TIF2_Nucleoli_Antagonist: University of Pittsburgh U2OS Androgen Receptor-Transcriptional Intermediary Factor 2 (AR-TIF2) Antagonism High Content Imaging Assay for Nucleoli Translocation (AID 2283997; active = hit-call score of the fitted dose curve at least 0.9, where 1 is the maximum)
Outline: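 Compounds are added at 20 uM final concentration in 0.2% DMSO to U2OS cells carrying AR-RFP and TIF2-GFP fusions. Nucleolar AR-RFP fluorescence is then quantified by automated imaging. Antagonism is fitted positively against DHT baseline.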

[7] = molecular target: Nucleoli Translocation, AR (gene 367) (UniProt P10275); assay: UPITT_HCI_U2OS_AR_TIF2_Nucleoli_Agonist: University of Pittsburgh U2OS Androgen Receptor-Transcriptional Intermediary Factor 2 (AR-TIF2) Agonism High Content Imaging Assay for Nucleoli Translocation (AID 2283998; active = hit-call score of the fitted dose curve at least 0.9, where 1 is the maximum)
Outline: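 RFP-AR / GFP-TIF2 cells; cpds diluted in serum-free medium; single-point screen 20 uM final (0.2% DMSO), actives confirmed in triplicate; conc-response 0.195–50 uM final (0.5% DMSO). Readout: nucleolar red fluorescence, positive direction vs DMSO.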

[8] = molecular target: Ratio of Nucleoli Translocation and Cytoplasm, AR (gene 367) (UniProt P10275); assay: UPITT_HCI_U2OS_AR_TIF2_Nucleoli_Cytoplasm_Ratio_Agonist: University of Pittsburgh U2OS Androgen Receptor-Transcriptional Intermediary Factor 2 (AR-TIF2) Agonism High Content Imaging Assay for Ratio of Nucleoli Translocation and Cytoplasm (AID 2284000; active = hit-call score of the fitted dose curve at least 0.9, where 1 is the maximum;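 also: hits raise the red nucleolar to cytoplasm ratio above vehicle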)
Outline: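 Human osteosarcoma U2OS line, AR-RFP plus TIF2-GFP; compounds 0.195–50 uM final, 0.5% DMSO. Readout: nucleolar/cytoplasmic RFP ratio by HCI, positive direction vs DMSO baseline.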

[9] = molecular target: Ratio of Nucleoli Translocation and Cytoplasm, AR (gene 367) (UniProt P10275); assay: UPITT_HCI_U2OS_AR_TIF2_Nucleoli_Cytoplasm_Ratio_Antagonist: University of Pittsburgh U2OS Androgen Receptor-Transcriptional Intermediary Factor 2 (AR-TIF2) Antagonism High Content Imaging Assay for Ratio of Nucleoli Translocation and Cytoplasm (AID 2283999; active = hit-call score of the fitted dose curve at least 0.9, where 1 is the maximum;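 also: antagonists lower the DHT-driven ratio of nucleolar to cytoplasmic red signal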)
Outline: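 This antagonist-mode endpoint tracks AR-RFP localisation, the nucleolus-to-cytoplasm intensity ratio, in TIF2-GFP-coexpressing U2OS cells. DMSO stays at or below 0.5%; testing spans 20 uM single-dose and 0.195–50 uM series, with DHT setting the activity baseline.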

[10] = TOX21_TR_RXR_BLA_Antagonist_Followup_viability: Viability Assessment in the Tox21 Thyroid Hormone Receptor beta Retinoid X Receptor alpha (RXRa) Antagonism Beta-lactamase (BLA) Follow-Up Assay (AID 2283979; active = hit-call score of the fitted dose curve at least 0.9, where 1 is the maximum)
Outline: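 RXRa-bla HEK293T cells (2,500/well, phenol red-free DMEM, 2% charcoal-stripped FBS) were attached 5 h, then exposed to compounds at 11 concentrations in triplicate for 16 h at 37C. Viability measured by CellTiter-Glo ATP luminescence, bidirectional fitting versus DMSO.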

[11] = CCTE_Harrill_HTTr_Viability_DMEM_24hr: (Pilot) CCTE's 24-hour Cell Viability Assessment for the High-Throughput Transcriptomics (HTTr) Platform, in MCF-7 cells cultured in DMEM + 10% fetal bovine serum, Harrill Lab (AID 2283975)
Outline: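 Pilot study: propidium iodide dye exclusion, imaged by high content microscopy, after 24 h compound exposure (eight concentrations) in MCF-7 cultured in DMEM + 10% fetal bovine serum; DMSO served as negative control and baseline.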

[12] = CCTE_Harrill_HTTr_Viability_PRF_DMEM_6hr: (Pilot) CCTE's 6-hour Cell Viability Assessment for the High-Throughput Transcriptomics (HTTr) Platform, in MCF-7 cells cultured phenol red-free DMEM + 10% charcoal-stripped fetal bovine serum, Harrill Lab (AID 2283976)
Outline: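 Membrane integrity by high-content imaging of propidium iodide uptake, six hours after dosing with eight concentrations. Cells: MCF-7 grown in phenol red-free DMEM plus 10% charcoal-stripped serum; DMSO serves as baseline for bidirectional fits.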

[13] = CCTE_Harrill_HTTr_Viability_PRF_DMEM_12hr: (Pilot) CCTE's 12-hour Cell Viability Assessment for the High-Throughput Transcriptomics (HTTr) Platform, in MCF-7 cells cultured in phenol red-free DMEM + 10% charcoal-stripped fetal bovine serum, Harrill Lab (AID 2283977)
Outline: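 Membrane integrity was scored via propidium iodide dye exclusion imaging, fitted in both directions relative to DMSO. Compounds ran as eight-point dilutions for 12 hours on MCF-7 grown in phenol red-free DMEM plus 10% charcoal-stripped serum.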

[14] = CCTE_Harrill_HTTr_Viability_PRF_DMEM_24hr: (Pilot) CCTE's 24-hour Cell Viability Assessment for the High-Throughput Transcriptomics (HTTr) Platform, in MCF-7 cells cultured in phenol red-free DMEM + 10% charcoal-stripped fetal bovine serum, Harrill Lab (AID 2283980)
Outline: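 Propidium iodide exclusion imaged at 24 h after dosing scores viability; cells were MCF-7 grown in phenol red-free DMEM plus 10% charcoal-stripped serum, tested in eight concentrations, fitted in both directions against DMSO.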

[15] = CCTE_Harrill_HTTr_Apoptosis_DMEM_6hr: (Pilot) CCTE's 6-hour Apoptosis Assessment for the High-Throughput Transcriptomics (HTTr) Platform, in MCF-7 cells cultured in DMEM + 10% fetal bovine serum, Harrill Lab (AID 2283981)
Outline: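 MCF-7 cells grown in DMEM + 10% FBS were exposed for 6 hours to an eight-point dilution series. CellEvent Caspase 3/7 Green signal was imaged; activity fitted bidirectionally against DMSO.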

[16] = CCTE_Harrill_HTTr_Apoptosis_DMEM_12hr: (Pilot) CCTE's 12-hour Apoptosis Assessment for the High-Throughput Transcriptomics (HTTr) Platform, in MCF-7 cells cultured in DMEM + 10% fetal bovine serum, Harrill Lab (AID 2283982)
Outline: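 Caspase-3/7 activity was measured by high-content imaging (CellEvent Caspase 3/7 Green) after a 12-hour exposure of MCF-7 cells grown in DMEM with 10% FBS. Eight-point concentration series, fitted bidirectionally against vehicle.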

[17] = CCTE_Harrill_HTTr_Apoptosis_DMEM_24hr: (Pilot) CCTE's 24-hour Apoptosis Assessment for the High-Throughput Transcriptomics (HTTr) Platform, in MCF-7 cells cultured in DMEM + 10% fetal bovine serum, Harrill Lab (AID 2283983)
Outline: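 Caspase-3/7 activity read by high-content imaging (CellEvent Green reagent) 24 h after dosing. MCF-7 cells grown in DMEM with 10% FBS received an eight-point concentration series; fits were bidirectional versus DMSO.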

[18] = CCTE_Harrill_HTTr_Apoptosis_PRF_DMEM_6hr: (Pilot) CCTE's 6-hour Apoptosis Assessment for the High-Throughput Transcriptomics (HTTr) Platform, in MCF-7 cells cultured phenol red-free DMEM + 10% charcoal-stripped fetal bovine serum, Harrill Lab (AID 2283984)
Outline: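 Caspase-3/7 activity (CellEvent Green) read by high-content imaging 6 h after dosing, eight concentrations. Cells: MCF-7, phenol red-free DMEM with 10% charcoal-stripped serum. Curves fit both directions against DMSO.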

[19] = CCTE_Harrill_HTTr_Apoptosis_PRF_DMEM_12hr: (Pilot) CCTE's 12-hour Apoptosis Assessment for the High-Throughput Transcriptomics (HTTr) Platform, in MCF-7 cells cultured in phenol red-free DMEM + 10% charcoal-stripped fetal bovine serum, Harrill Lab (AID 2283985)
Outline: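 Caspase-3/7 activity by CellEvent Green high content imaging after 12 h compound exposure (eight concentrations) in MCF-7 grown in phenol red-free DMEM plus 10% charcoal-stripped serum; DMSO as baseline.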

[20] = CCTE_Harrill_HTTr_Apoptosis_PRF_DMEM_24hr: (Pilot) CCTE's 24-hour Apoptosis Assessment for the High-Throughput Transcriptomics (HTTr) Platform, in MCF-7 cells cultured in phenol red-free DMEM + 10% charcoal-stripped fetal bovine serum, Harrill Lab (AID 2283986)
Outline: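 Eight concentrations tested for 24 h on MCF-7 grown in charcoal-stripped serum, phenol red-free DMEM. High content imaging of CellEvent Caspase 3/7 Green signal gives apoptosis read-out, fitted both ways relative to DMSO.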

Measured: AC50

Nucleoli Translocation, AR (gene 367), sequence (P10275 whole entry, looked up, the tested form may be a part): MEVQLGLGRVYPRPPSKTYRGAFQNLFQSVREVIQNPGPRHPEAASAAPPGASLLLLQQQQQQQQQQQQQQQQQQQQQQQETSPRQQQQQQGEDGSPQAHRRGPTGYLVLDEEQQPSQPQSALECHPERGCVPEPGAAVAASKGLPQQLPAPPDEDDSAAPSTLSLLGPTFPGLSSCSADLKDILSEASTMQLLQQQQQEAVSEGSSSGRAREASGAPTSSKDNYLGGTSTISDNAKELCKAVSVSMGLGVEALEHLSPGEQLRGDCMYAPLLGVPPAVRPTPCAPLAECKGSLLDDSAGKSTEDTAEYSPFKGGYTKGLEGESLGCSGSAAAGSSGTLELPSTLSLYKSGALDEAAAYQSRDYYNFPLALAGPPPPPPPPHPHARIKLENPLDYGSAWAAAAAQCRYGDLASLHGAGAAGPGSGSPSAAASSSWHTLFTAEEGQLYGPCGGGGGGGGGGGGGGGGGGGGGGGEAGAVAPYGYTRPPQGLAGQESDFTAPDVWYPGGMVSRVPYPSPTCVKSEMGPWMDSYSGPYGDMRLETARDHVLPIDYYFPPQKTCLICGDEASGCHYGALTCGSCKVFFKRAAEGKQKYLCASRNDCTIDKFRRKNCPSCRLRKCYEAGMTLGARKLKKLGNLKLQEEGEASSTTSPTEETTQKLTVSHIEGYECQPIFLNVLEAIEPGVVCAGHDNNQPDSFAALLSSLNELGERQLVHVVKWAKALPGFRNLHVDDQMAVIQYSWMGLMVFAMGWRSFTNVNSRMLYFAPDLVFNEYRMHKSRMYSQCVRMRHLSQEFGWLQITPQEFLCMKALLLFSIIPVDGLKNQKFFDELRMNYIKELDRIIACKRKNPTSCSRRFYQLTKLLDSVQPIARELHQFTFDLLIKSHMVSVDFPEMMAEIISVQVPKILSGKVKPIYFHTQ
Ratio of Nucleoli Translocation and Cytoplasm, AR (gene 367), sequence (P10275 whole entry, looked up): as the sequence (P10275 whole entry, looked up, the tested form may be a part) above

O=C1C2CC=CCC2C(=O)N1SC(Cl)(Cl)Cl (stereo not drawn)
inactive: [4] | [5]
active: [1] 53.8 µM | [2] 59.9 µM | [3] 67.8 µM

Clc1cccc(C(Cl)(Cl)Cl)n1
inactive: [6] | [7] | [8]

CCOP(=O)(OCC)Oc1nc(Cl)c(Cl)cc1Cl
active: [2] 29.6 µM | [3] 49.8 µM | [5] 10.7 µM
inactive: [6] | [8] | [4]

OC(c1ccc(Cl)cc1)(c1ccc(Cl)cc1)C(Cl)(Cl)Cl
active: [1] 70.4 µM

Cn1c(-c2ccccc2)cc(-c2ccccc2)[n+]1C
inactive: [4] | [5]
active: [2] 41.9 µM | [3] 20 µM

COP(=S)(OC)SCn1nnc2ccccc2c1=O
active: [1] 47.3 µM | [6] 31.4 µM
inactive: [7] | [9]

CO/N=C(/C1=NOCCO1)c1ccccc1Oc1ncnc(Oc2ccccc2Cl)c1F
inactive: [5]
active: [10] 52 µM | [2] 6.74 µM | [3] 4.35 µM | [4] 6.67 µM

CCOc1cc(C(C)(C)C)ccc1C1COC(c2c(F)cccc2F)=N1 (stereo not drawn)
inactive: [6]

CCSC(=O)N1CCCCCC1
inactive: [2] | [3] | [4]

CC1(C)C(C=C(Cl)Cl)C1C(=O)OC(C#N)c1cccc(Oc2ccccc2)c1 (stereo not drawn)
not listed: [1] | [6] | [7] | [8] | [9] | [10]
inactive: all other assays above

CC(C)N1C(=O)N(c2ccccc2)CSC1=NC(C)(C)C
inactive: [6] | [7] | [9] | [8] | [2] | [3] | [4]
